Results reported in PubChem BioAssay AID1259310 (The Scripps Research Institute Molecular Screening Center, 2017).
Among all 650,000 compounds or so, about 850 (0.13%) were called active. The full list was thinned out, with actives kept by preference. Values without a mark were called inactive. Cut-off read from the data, not from the text of the source: active = normalized activity above about 1.9%; inactive = the rest.

molecular target: F-box/WD repeat-containing protein 7 (Homo sapiens) (UniProt Q969H0); assay: FBW7 E3 ligase activators, primary screen, biochemical, AlphaScreen, human (AID 1259310); details: AlphaScreen FBW7–phospho-cyclin E peptide binding, activator screen; at 26.1 µM; active compounds read high;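 note: purified mutant Fbw7 with reduced substrate affinity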
Sequence (Q969H0 whole entry, looked up): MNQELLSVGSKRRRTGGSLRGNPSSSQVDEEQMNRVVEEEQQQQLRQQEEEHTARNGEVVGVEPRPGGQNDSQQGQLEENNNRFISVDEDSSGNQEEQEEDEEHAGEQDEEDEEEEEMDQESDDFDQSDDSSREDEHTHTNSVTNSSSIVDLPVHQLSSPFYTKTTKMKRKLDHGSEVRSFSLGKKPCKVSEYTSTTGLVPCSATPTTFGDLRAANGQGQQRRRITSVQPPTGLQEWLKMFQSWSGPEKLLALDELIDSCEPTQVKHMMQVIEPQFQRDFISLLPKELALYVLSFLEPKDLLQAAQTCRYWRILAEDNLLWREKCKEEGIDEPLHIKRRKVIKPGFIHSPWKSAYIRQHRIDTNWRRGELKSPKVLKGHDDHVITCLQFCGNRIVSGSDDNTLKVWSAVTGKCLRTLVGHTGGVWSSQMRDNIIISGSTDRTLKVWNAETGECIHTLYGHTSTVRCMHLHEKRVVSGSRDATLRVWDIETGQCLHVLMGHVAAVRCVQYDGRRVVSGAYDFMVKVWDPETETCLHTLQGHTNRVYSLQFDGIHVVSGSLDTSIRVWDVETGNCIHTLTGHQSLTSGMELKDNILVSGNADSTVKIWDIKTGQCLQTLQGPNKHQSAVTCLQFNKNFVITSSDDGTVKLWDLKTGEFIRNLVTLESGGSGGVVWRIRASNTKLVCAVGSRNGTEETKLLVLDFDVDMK

Compound	normalized activity (activation)
Cc1ccc(CN2CCN(CC(=O)NCc3ccccn3)C2=O)cc1	-0.27%
COc1ccc(NC(=S)C(=O)Nc2ccccc2)cc1	0.08%
C=CCNC(=O)c1cc2c(=O)n3cccc(C)c3nc2n1C	0.17%
CC1CCCN(S(=O)(=O)c2cccc3cccnc23)C1 (stereo not given)	-0.09%
COc1cccc(NC(=O)Nc2cc(OC)cc(OC)c2)c1	-0.06%
Cc1cc(NCCN2CCCCCC2)n2c(nc3ccccc32)c1C#N	2.12% (active)
CCOc1ccc(NC(C)C(=O)N/N=C/c2ccccc2O)cc1 (stereo not given)	-0.35%
N#Cc1c2c(c(-n3ccnc3)n3c1nc1ccccc13)CCC2	0.17%
Oc1ccccc1-c1nc(CI)no1	0.03%
Cc1cc(S(=O)(=O)Nc2ccc(Br)cc2)c(C)c(S(=O)(=O)c2ccc(Cl)cc2)c1	0.11%
CNc1cc(-c2ccnc(Nc3ccc(-n4cnc(C)n4)cc3)c2)no1	0.51%
O=C(c1cnsc1)N1CCCC(c2ncncc2-c2ccncc2)C1 (stereo not given)	0.35%
Cc1ccc(C(C)C)c(OCC(=O)Oc2ccc3c(c2)oc(=O)c2ccccc23)c1	-0.05%
CCn1c(=N)n(CC(=O)c2cccc(OC)c2)c2ccccc21	2.64% (active)
CC(C)N(Cc1ccccc1)C(=O)c1cc2c(=O)n3ccccc3nc2n1C	0.69%
COCCNc1ncc(-c2cccs2)cn1	0.02%
CC(C)NCCOCCOc1cccc(Br)c1	0.35%
CCOC(=O)CC(C(C)C)N(Cc1ccc(F)cc1)C(=S)Nc1cccc(C)c1 (stereo not given)	0.07%
COCCNC(=O)/C(C#N)=C/c1ccc(N2CCOCC2)cc1	0.46%
COCCn1nnnc1C(c1cc2cc(C)cc(C)c2[nH]c1=O)N1CCOCC1 (stereo not given)	2.29% (active)
CCCCNc1ncc2c(n1)c(=O)c(C#N)c1[nH]c3ccccc3c(=O)n12	2.15% (active)
Cc1cc(C(=O)N2CCC(c3[nH]ncc3-c3ccncc3)CC2)c(C)[nH]1	0.63%

Compound	normalized activity (activation)
O=C(O)CCCN1C(=O)C(=O)/C(=C(\O)c2ccccc2)C1c1cccc(F)c1 (stereo not given)	-0.31%
CCSC1=NSC2=NC(=O)/C(=C\c3ccc(OC)cc3)C(=N)N12	0.04%
Cc1ncn(-c2ccc(Nc3cc(-c4nocc4-c4ccccn4)ccn3)cc2)n1	2.76% (active)
CCC(c1nnnn1CCC(C)C)N1CCN(c2ccccc2)CC1 (stereo not given)	0.24%
CC(=O)c1ccc(N2C(=O)C3C(C2=O)C2(C)c4ccccc4C3(C)c3ccccc32)cc1 (stereo not given)	-0.19%
COc1cccc(NC(=O)Nc2ccc(-c3cn4c(C)c(C)nnc4n3)cc2)c1	1.87% (active)
CCSCCOC(=O)C1=C(C)NC2=C(C(=O)CC(c3ccccc3)C2)C1c1ccccc1 (stereo not given)	0.61%
CN(C)CCCNc1ncc2c(n1)c(=O)c(C#N)c1[nH]c3ccccc3c(=O)n12	-0.01%
O=C(c1nc2ccccc2s1)N1CCN(c2nc3ccccc3s2)CC1	0.01%
CCOC(=O)C1=C(C)NC(=S)NC1c1cc(OC)ccc1O (stereo not given)	0.11%
O=C(Cc1ccccn1)N1CCCC(c2nc(N3CCOCC3)ncc2-c2ccncc2)C1 (stereo not given)	-0.05%
Cc1c(C(=O)N2CCCC2)sc2ncn(CC(=O)N3CCCC3)c(=O)c12	0.33%
COc1ccc(C(c2nnnn2C(C)(C)C)N2CCN(c3ccccc3)CC2)cc1 (stereo not given)	0.3%
CC1CC(C)CN(CCS(=O)(=O)c2ccc(Oc3ccc(S(=O)(=O)CCN4CC(C)CC(C)C4)cc3)cc2)C1 (stereo not given)	-0.1%
O=C1C2C3c4ccccc4C(c4ccccc43)C2C(=O)N1CCCCO (stereo not given)	0.04%
NNC(=O)CNC(=O)CNS(=O)(=O)c1ccc([N+](=O)[O-])cc1	1.97% (active)
COc1cc(Nc2nc(-c3c(C)noc3C)nc3c2ncn3C2CCCCC2)cc(OC)c1OC	-0.17%
Cc1c(C(=O)N2CCOCC2)oc2c1-c1nn(CC(=O)NC(C)c3ccccc3)cc1CC2 (stereo not given)	-0.04%
CC(=O)c1cccc(-c2nc3ncnc(NCCOc4ccccc4)c3[nH]2)c1	0.01%
CC1=C(C#N)C(=O)N(CCCO)C(=O)/C1=C\c1ccc(-c2ccc(Cl)cc2)o1	-0.06%
O=C(Nc1ccc(N2CCOCC2)cc1)c1cccc(-n2nccc2NC(=O)C2CC2)c1	0.06%
COC(=O)CNC(=O)CNS(=O)(=O)c1ccccc1[N+](=O)[O-]	0.14%

Compound	normalized activity (activation)
COc1cc(Cl)c(C)cc1NC(=O)CCNC(=O)Cn1cnc2sc3c(c2c1=O)CCCC3	-0.1%
NC(=O)c1ccccc1NC(=S)NC(=O)/C=C/c1cccc([N+](=O)[O-])c1	0.01%
CCOc1ccc(C(=O)Nc2cc3nn(-c4ccc(C)cc4)nc3cc2C)cc1[N+](=O)[O-]	2.14% (active)
COc1ccc(N=C2CCC(O)=C2C(C)=O)cc1	0.05%
Oc1ccccc1-c1nc(-c2cccc(C(F)(F)F)c2)c(-c2ccccc2)[nH]1	0.23%
O=C(Cc1cccs1)NCCS(=O)(=O)N1CCN(c2ccccn2)CC1	0.01%
O=C1NC(=O)C(=Cc2ccc(OC(=O)c3ccc(Cl)c(Cl)c3)cc2)C(=O)N1	0.22%
Cc1ccc(C)c(C(=O)Nc2ncc(S(=O)(=O)c3ccc([N+](=O)[O-])cc3)s2)c1	-0.16%
O=C(O)CSc1ccc2nnc(-c3ccc(F)cc3)n2n1	0.39%
COc1ccc(NC(=O)c2sc3nc(-c4cccc([N+](=O)[O-])c4)cn3c2C)cc1	-0.14%
CC(C)c1ccc(OCC(=O)N/N=C/c2cccnc2)cc1	-0.04%
O=C(CNC(=O)OCc1ccccc1)Oc1ccc2c(-c3ccccc3)cc(=O)oc2c1	-0.09%
COc1ccc(SCC(=O)NNC(=S)Nc2ccccc2)cc1	2.07% (active)
CCOC(=O)C1=C(C)N=c2s/c(=C\c3ccc(OCc4ccc([N+](=O)[O-])cc4)c(OC)c3)c(=O)n2C1c1ccc2c(c1)OCO2 (stereo not given)	0.04%
Cc1nc2c(C(=O)N3CCCC3)cnn2c(C)c1Cc1ccccc1Cl	-0.09%
COc1ccc(S(=O)(=O)NCC(=O)Nc2cccc(Br)c2)cc1OC	-0.15%
Cc1ccc2nc(SCC(=O)Nc3ccccc3C(N)=O)[nH]c2c1	0.11%
CCOc1ccc(C(=O)Nc2ccccc2I)cc1[N+](=O)[O-]	-0.08%
CCOC(=O)/C(C#N)=C/c1ccc(N2CCCCC2)cc1	1.85% (active)
C#CCN1C(=O)C(O)(CC(=O)c2ccc(OC)c([N+](=O)[O-])c2)c2ccccc21 (stereo not given)	0.12%
c1cnc(Sc2nnc3ccccn23)nc1	0.1%
COCCOC(=O)C1=C(C)NC2=C(C(=O)CC(c3ccccc3)C2)C1c1cc(OC)ccc1OC (stereo not given)	0.27%

Compound	normalized activity (activation)
CCC(c1nnnn1CCC(C)C)N1CCN(C(=O)c2ccco2)CC1 (stereo not given)	2.16% (active)
O=C1CC(c2noc(-c3ccco3)n2)CN1c1ccccc1 (stereo not given)	-0.17%
Cc1c(CCC#N)c(-n2ccnc2)n2c(nc3ccccc32)c1C#N	-0.21%
O=C(Nc1ccc(I)cc1)OCCCc1ccccc1	0.21%
CC1CCCN(S(=O)(=O)c2ccc3c(c2)OCC(=O)N3)C1 (stereo not given)	0.17%
COCCn1nnnc1C(c1cc2cc(C)c(C)cc2[nH]c1=O)N1CCCCC1 (stereo not given)	-0.02%
Cc1c(C(=O)N2CCCC2)oc2c1-c1nn(CC(=O)N3CCCC3)cc1CC2	8.41% (active)
COc1ccc(-c2cc(NCCOc3ccccc3)nc(N)n2)cc1	0.12%
Cc1noc(C)c1-c1nc(N)c2ncn(-c3ccccc3)c2n1	-0.05%
O=C(COc1cccc([N+](=O)[O-])c1)N/N=C/c1ccc(O)c([N+](=O)[O-])c1	-0.11%
COc1cccc2c1OC1(CCN(C(=O)Nc3cccc(F)c3)CC1)OC2	-0.04%
CCOc1ccc2nc(N3CCC(NCCc4nc(C)c5c(n4)CCC5)CC3)nc(C)c2c1	0.33%
O=c1c(NCCN2CCCCCC2)c(-c2ccc(Cl)cc2)c1=O	0%
Nc1nnc(-c2ccc(Cn3c(-c4cncs4)nc4ccccc43)cc2)s1	0.1%
COc1cccc(NC(=O)CSc2ccc(Br)cc2)c1	0.07%
O=C(Nc1ccc(C(=O)Nc2nccs2)cc1)c1ccc2c(c1)C(=O)N(c1ccccc1-c1ccccc1)C2=O	-0.08%
Cc1ccc2nc(NC(=O)c3cc(-c4ccc(Cl)s4)nc4ccccc34)sc2c1	-0.02%
COc1ccc(/C=N/Nc2nc3nonc3nc2Nc2cccc(C)c2)cc1OC	-0.17%
O=C(COc1ccc(Cl)cc1)NNC(=O)C(Cc1ccccc1)N1C(=O)c2ccccc2C1=O (stereo not given)	0.06%
